Experimental findings from article PMC10726135, “HNF4α isoforms regulate the circadian balance between carbohydrate and lipid metabolism in the liver” are described below.

The full ranking holds about 18,000 sequences; the median of “log2 normalized intensity” is about 0.36, and the highest 2% start at about 7.3. The sample as a whole holds a higher share of the highest values than the screen did.

This test addresses T1, HNF4alpha8 (COS-7 nuclear extract) (Homo sapiens, UniProt P41235-5 1-452).
T1 sequence: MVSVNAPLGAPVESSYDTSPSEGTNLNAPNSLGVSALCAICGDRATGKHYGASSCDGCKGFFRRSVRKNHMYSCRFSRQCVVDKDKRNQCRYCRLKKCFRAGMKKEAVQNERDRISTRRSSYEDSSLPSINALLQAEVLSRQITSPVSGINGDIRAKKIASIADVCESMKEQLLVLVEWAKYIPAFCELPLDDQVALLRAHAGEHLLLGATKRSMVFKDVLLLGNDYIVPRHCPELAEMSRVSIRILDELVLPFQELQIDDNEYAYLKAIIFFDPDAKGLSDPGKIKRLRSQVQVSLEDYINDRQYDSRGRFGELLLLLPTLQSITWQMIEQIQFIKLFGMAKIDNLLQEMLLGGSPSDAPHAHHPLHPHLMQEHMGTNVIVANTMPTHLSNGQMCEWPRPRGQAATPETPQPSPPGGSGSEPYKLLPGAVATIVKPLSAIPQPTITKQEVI
Put plainly: protein-binding microarray; COS-7 nuclear extract on double-stranded Agilent 4x180k PBM; binding buffer, salt, pH and temperature not given in the material; high values mean tight binding. Particulars: chain copies: 2; label: 3' end of strand 1 on the slide; dsDNA, one strand shown. The gist of the method:
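Double-stranded oligonucleotides of ~60 nt, representing ~44,000 test sequences in quadruplicate, made up a custom Agilent SurePrint G3 4x180k array. Nuclear extracts from COS-7 cells transiently transfected by CaPO4 with a human HNF4α isoform expression vector were applied, and bound HNF4α was imaged at 2-µm resolution on an Agilent G2565CA scanner. Binding signal refers to the background-corrected, normalized gProcessedSignal output of Agilent software.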
For the sequence “CTGCTGGTTTTTGTCAAAGATAGTTGTAGTGCCTAGGGAGATTAGAGTATCGGTCGA”, the binding signal turned out to be 1.62 log2 normalized intensity.

For “GTGAGGGAGGAGACTTTGACCTCTGCTAGGGCCTAGGGAGATTAGAGTATCGGTCGA”, the binding signal was found to be 6.12 log2 normalized intensity.

Take “ACTTTGGGGAAATGACCTTTGTCCAGCTGTGCCTAGGGAGATTAGAGTATCGGTCGA”: the binding signal is 7.84 log2 normalized intensity.

Regarding “CACCTTCTTTCTCCCAGAGGTCGATCTGATGCCTAGGGAGATTAGAGTATCGGTCGA”, the binding signal is 2.25 log2 normalized intensity.

In the case of “GGAATCTTGCCCTGTCGCCCAGGCTGGAATGCCTAGGGAGATTAGAGTATCGGTCGA”, the binding signal is 1.58 log2 normalized intensity.

As to “CTGACAAGTATCTCGGTCAAACCTTTGACCGCCTAGGGAGATTAGAGTATCGGTCGA”, the binding signal came out at 6.35 log2 normalized intensity.

As for “TGCCAGCCCCGAGATAACCCCTCTCCAAGCGCCTAGGGAGATTAGAGTATCGGTCGA”, the binding signal worked out at 4.43 log2 normalized intensity.

“CACAGCTCGACCTTTGACCTTCGGCTTCCCGCCTAGGGAGATTAGAGTATCGGTCGA”: the binding signal was 9.06 log2 normalized intensity.

Turning to “GAGTTTAAATGACCTCTGCCCTTCCACCCAGCCTAGGGAGATTAGAGTATCGGTCGA”, the binding signal worked out at 5.16 log2 normalized intensity.

On to “TTTGGAATTTGACCTCATTTGCTCCCAGTGGCCTAGGGAGATTAGAGTATCGGTCGA”, for which the binding signal stood at 4.58 log2 normalized intensity.

As to “TACTGGGGATGGACTTTGGCCCTCAGCCCAGCCTAGGGAGATTAGAGTATCGGTCGA”, the binding signal was determined as 9.48 log2 normalized intensity.

For the sequence “GAAAATATTTCTCTGAACTTTGACCTATAGGCCTAGGGAGATTAGAGTATCGGTCGA”, the binding signal worked out at 9.31 log2 normalized intensity.

As for “CATTTTTTTCCACCCTCCCCTCCCCCTCCTGCCTAGGGAGATTAGAGTATCGGTCGA”, the binding signal turned out to be 6.32 log2 normalized intensity.

As for “CAAGGGTCAGTTCATTAAAAAAAAAAAAAAGCCTAGGGAGATTAGAGTATCGGTCGA”, the binding signal came to 0.208 log2 normalized intensity.

Take “TCCTATTCGGTGCTGACCTTTGTTCACATTGCCTAGGGAGATTAGAGTATCGGTCGA”: the binding signal was 6.64 log2 normalized intensity.

As for “AATACTTGCCTAAGGTCAATGTCCTTTTTCGCCTAGGGAGATTAGAGTATCGGTCGA”, the binding signal worked out at 4.53 log2 normalized intensity.

For “TCATGGCTCACTGCACCTTGACCTCCTGGGGCCTAGGGAGATTAGAGTATCGGTCGA”, the binding signal was determined as 5.78 log2 normalized intensity.

Take “TGCCCTTTGCCTGGTGATCTTTGTTAGACCGCCTAGGGAGATTAGAGTATCGGTCGA”: the binding signal was 3.02 log2 normalized intensity.

“AGCACCTGAAGAATTTGGACTTTGCACTAAGCCTAGGGAGATTAGAGTATCGGTCGA”: the binding signal came to 9.19 log2 normalized intensity.

Turning to “TCACCTGCTCATTGACCCTTAGGCCAAGGCGCCTAGGGAGATTAGAGTATCGGTCGA”, the binding signal came to 3.1 log2 normalized intensity.

Consider “TGAGTATCCAAAGGTCAGTGACAAATGTCAGCCTAGGGAGATTAGAGTATCGGTCGA”, for which the binding signal turned out to be 4.51 log2 normalized intensity.

On to “GATAAGCGTATTTCAACCTTTGATCTATAAGCCTAGGGAGATTAGAGTATCGGTCGA”, for which the binding signal is 6.82 log2 normalized intensity.

Regarding “ATCACATTCTAATCCTCTGGTCTTTGCCCCGCCTAGGGAGATTAGAGTATCGGTCGA”, the binding signal was 5 log2 normalized intensity.

For the sequence “CCTGGTCAAAGTCAACTCCTCCAAGCCACCGCCTAGGGAGATTAGAGTATCGGTCGA”, the binding signal was 0.614 log2 normalized intensity.

Consider “GCTCTAGACATCGACCTTTGTGGGCTTCAGGCCTAGGGAGATTAGAGTATCGGTCGA”, for which the binding signal came to 3.19 log2 normalized intensity.

On to “TGGCCAAAGTTCAGTAAATCTTAGAGAACAGCCTAGGGAGATTAGAGTATCGGTCGA”, for which the binding signal was 2.27 log2 normalized intensity.

With “CTTCTTTGCTTAAGCATAGCAAAAGTGACCGCCTAGGGAGATTAGAGTATCGGTCGA”, the binding signal stood at 3.13 log2 normalized intensity.

Take “GGATCGGAACCCCACCCCCACGCCCCCCAGGCCTAGGGAGATTAGAGTATCGGTCGA”: the binding signal was determined as 7.03 log2 normalized intensity.

As for “CACAGTGTAGAAGGCAAGGGTCAAGATGTCGCCTAGGGAGATTAGAGTATCGGTCGA”, the binding signal was found to be 2.31 log2 normalized intensity.

Turning to “AGATCAGATGGGGTGAACTTTGGACCACATGCCTAGGGAGATTAGAGTATCGGTCGA”, the binding signal was found to be 8.04 log2 normalized intensity.

Take “AGAGTTAGGGCCTTGCTATGGAGTGGACTTGCCTAGGGAGATTAGAGTATCGGTCGA”: the binding signal came to 3.91 log2 normalized intensity.

Regarding “GAAAGGATCTCACCCAAACCATCCCAGGCAGCCTAGGGAGATTAGAGTATCGGTCGA”, the binding signal came to 3.1 log2 normalized intensity.

For “CAAAAATGATACCCCAGAGTACAGCACTTTGCCTAGGGAGATTAGAGTATCGGTCGA”, the binding signal was determined as 1.2 log2 normalized intensity.

As for “CTGCCCAGACCTTATCTTGCATTTCTTCAGGCCTAGGGAGATTAGAGTATCGGTCGA”, the binding signal worked out at 0.246 log2 normalized intensity.

As to “GGTCAGCAATGTGGACTTTGTCCTGTGGGCGCCTAGGGAGATTAGAGTATCGGTCGA”, the binding signal was 8.67 log2 normalized intensity.

Regarding “AGTATTACCATGTCCTGTGATTAAGGTCAAGCCTAGGGAGATTAGAGTATCGGTCGA”, the binding signal came to 2.96 log2 normalized intensity.

With “TAGGCATTGTCTTGAAAGATAAAGTGTCTCGCCTAGGGAGATTAGAGTATCGGTCGA”, the binding signal came to 1.48 log2 normalized intensity.

As for “GTTGAGAACTGAGTTTAGAATTTGAACTATGCCTAGGGAGATTAGAGTATCGGTCGA”, the binding signal stood at 3.68 log2 normalized intensity.

As for “GAGGCTGAAGTGAAGTTACAAAGGTCACACGCCTAGGGAGATTAGAGTATCGGTCGA”, the binding signal is 6.46 log2 normalized intensity.

As for “ACCTCCTGGGCCCAAGTGCTCCTCCCCATCGCCTAGGGAGATTAGAGTATCGGTCGA”, the binding signal stood at 3.58 log2 normalized intensity.

For “GGGTCAGTTTATCTAAGATTCCCCCTACCCGCCTAGGGAGATTAGAGTATCGGTCGA”, the binding signal worked out at 4 log2 normalized intensity.

In the case of “GTCAAAAGGTGTATGTGGACTTTCAACTGCGCCTAGGGAGATTAGAGTATCGGTCGA”, the binding signal turned out to be 6.13 log2 normalized intensity.

As to “CTGGTTCTGCAAGGCAACTGACCTTTGGATGCCTAGGGAGATTAGAGTATCGGTCGA”, the binding signal was determined as 8.71 log2 normalized intensity.
